# Columns and labels:
# Assay in all cases: PBM binding z-score (relative to random genomic background probes); higher = stronger binding; sequences stand for … in GC…GCGATTGACAGCGTAGAATGAAGG
# [1] = system: FXR:RXRa (NR concentration 270 nM, RXRa partner concentration 90 nM)
# In short: (§1)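 The probes on custom Agilent 4×180K protein-binding microarrays were double-stranded, with 34-nt variable regions bearing direct-repeat seeds, single-nucleotide variants, half-site ablations and random human genomic background sequences. Incubation lasted 1 h with ligand-free nuclear receptor dimers in PBS pH 7.4, 2% milk, 0.02% Triton X-100, 1 mM DTT, 0.2 mg/mL BSA and 0.4 mg/ml salmon testes DNA. Antibodies against each partner (one per run) detected bound dimers, and fluorescence scans were regression-normalized. Binding z-scores take the random background probes as reference.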
# [2] = system: LXRa:RXRa (NR concentration 270 nM, RXRa partner concentration 90 nM)
# In short: as §1
# [3] = system: LXRa homodimer (NR concentration 270 nM)
# In short: as §1
# [4] = system: LXRb:RXRa (NR concentration 270 nM, RXRa partner concentration 90 nM)
# In short: as §1
# [5] = system: LXRb homodimer (NR concentration 270 nM)
# In short: as §1
# [6] = system: PPARa:RXRa (NR concentration 270 nM, RXRa partner concentration 90 nM)
# In short: as §1
# [7] = system: PPARg:RXRa (NR concentration 180 nM, RXRa partner concentration 90 nM)
# In short: as §1
# [8] = system: PPARg:RXRa 270nM:90nM, anti-RXR (NR concentration 270 nM, RXRa partner concentration 90 nM)
# In short: as §1
# [9] = system: PPARg:RXRa 30nM:10nM, anti-RXR (NR concentration 30 nM, RXRa partner concentration 10 nM)
# In short: as §1
# [10] = system: PPARg:RXRa 90nM:30nM, anti-RXR (NR concentration 90 nM, RXRa partner concentration 30 nM)
# In short: as §1
sequence,measurement,setting,value
TGTCAAATTTCAAAGGTAACGTAAGTATCCACAC,PBM binding z-score,[1],0.556
same,PBM binding z-score,[2],0.784
same,PBM binding z-score,[3],-0.0184
same,PBM binding z-score,[4],0.869
same,PBM binding z-score,[5],0.492
same,PBM binding z-score,[6],0.954
same,PBM binding z-score,[7],0.712
same,PBM binding z-score,[8],1.41
same,PBM binding z-score,[9],1.62
same,PBM binding z-score,[10],1.41
ACTTACGGGTCAACGAGGTTATAGCCCGCGTATA,PBM binding z-score,[1],6.28
same,PBM binding z-score,[2],4.99
same,PBM binding z-score,[3],0.779
same,PBM binding z-score,[4],4.32
same,PBM binding z-score,[5],0.557
same,PBM binding z-score,[6],5.47
same,PBM binding z-score,[7],4.98
same,PBM binding z-score,[8],5.37
same,PBM binding z-score,[9],2.01
same,PBM binding z-score,[10],4.01
CCGAGTAGGTTATGGGGTATTCAGGCAACGGTGA,PBM binding z-score,[1],0.497
same,PBM binding z-score,[2],0.701
same,PBM binding z-score,[3],0.47
same,PBM binding z-score,[4],1.09
same,PBM binding z-score,[5],0.945
same,PBM binding z-score,[6],1.81
same,PBM binding z-score,[7],2.56
same,PBM binding z-score,[8],3.45
same,PBM binding z-score,[9],0.984
same,PBM binding z-score,[10],2.68
GTACCAAGGTGAATAGGTCATTGATGAGTAGGCG,PBM binding z-score,[1],2.6
same,PBM binding z-score,[2],2.66
same,PBM binding z-score,[3],1.28
same,PBM binding z-score,[4],2.14
same,PBM binding z-score,[5],-0.295
same,PBM binding z-score,[6],3.87
same,PBM binding z-score,[7],3.39
same,PBM binding z-score,[8],3.52
same,PBM binding z-score,[9],1.55
same,PBM binding z-score,[10],2.85
ACAGACAGGTGATGAAGATAACTCAGGCTATCAT,PBM binding z-score,[1],-0.21
same,PBM binding z-score,[2],-0.125
same,PBM binding z-score,[3],-0.283
same,PBM binding z-score,[4],-0.276
same,PBM binding z-score,[5],-0.0745
same,PBM binding z-score,[6],-0.164
same,PBM binding z-score,[7],0.734
same,PBM binding z-score,[8],-0.057
same,PBM binding z-score,[9],0.429
same,PBM binding z-score,[10],0.0893
CCGACTGGGGCGTAAGGTTACCATAAGCCAGCCC,PBM binding z-score,[1],0.247
same,PBM binding z-score,[2],1.35
same,PBM binding z-score,[3],-0.338
same,PBM binding z-score,[4],0.704
same,PBM binding z-score,[5],-1.25
same,PBM binding z-score,[6],1.35
same,PBM binding z-score,[7],1.19
same,PBM binding z-score,[8],2.42
same,PBM binding z-score,[9],0.143
same,PBM binding z-score,[10],1.7
AGAATGAGGTTACCACAGATCAGGGAAACGCTTG,PBM binding z-score,[1],1.97
same,PBM binding z-score,[2],6.39
same,PBM binding z-score,[3],-0.0372
same,PBM binding z-score,[4],3.08
same,PBM binding z-score,[5],-0.518
same,PBM binding z-score,[6],3.53
same,PBM binding z-score,[7],2.72
same,PBM binding z-score,[8],2.65
same,PBM binding z-score,[9],1.11
same,PBM binding z-score,[10],1.73
AGAACGAGGGCACGCTCAGTTGATAGCAGAGTAG,PBM binding z-score,[1],0.582
same,PBM binding z-score,[2],0.413
same,PBM binding z-score,[3],-0.836
same,PBM binding z-score,[4],0.0167
same,PBM binding z-score,[5],-0.804
same,PBM binding z-score,[6],2.06
same,PBM binding z-score,[7],2.08
same,PBM binding z-score,[8],1.64
same,PBM binding z-score,[9],0.279
same,PBM binding z-score,[10],0.796
ATATGTAGGTTATCGGGTCATTCTGTTTGCGCAT,PBM binding z-score,[1],3.44
same,PBM binding z-score,[2],3.6
same,PBM binding z-score,[3],2.23
same,PBM binding z-score,[4],3.26
same,PBM binding z-score,[5],1.27
same,PBM binding z-score,[6],4.93
same,PBM binding z-score,[7],6.86
same,PBM binding z-score,[8],6.16
same,PBM binding z-score,[9],3.52
same,PBM binding z-score,[10],5.94
ATCTCTAGTTAAGACTCAGTTCAGTGAAGAACGC,PBM binding z-score,[1],0.381
same,PBM binding z-score,[2],0.546
same,PBM binding z-score,[3],0.699
same,PBM binding z-score,[4],0.459
same,PBM binding z-score,[5],0.922
same,PBM binding z-score,[6],-0.0115
same,PBM binding z-score,[7],-0.0269
same,PBM binding z-score,[8],0.419
same,PBM binding z-score,[9],0.293
same,PBM binding z-score,[10],0.347
GCTGCTAGGTCAGGTTGGTAAGCTAACGGGTACG,PBM binding z-score,[1],1.13
same,PBM binding z-score,[2],0.523
same,PBM binding z-score,[3],-0.37
same,PBM binding z-score,[4],0.0783
same,PBM binding z-score,[5],-0.406
same,PBM binding z-score,[6],1.51
same,PBM binding z-score,[7],0.427
same,PBM binding z-score,[8],0.848
same,PBM binding z-score,[9],-0.218
same,PBM binding z-score,[10],0.338
ACTAGTTGGTCAGCTGCGGTCACACACAATTCGG,PBM binding z-score,[1],0.216
same,PBM binding z-score,[2],0.737
same,PBM binding z-score,[3],1.43
same,PBM binding z-score,[4],0.671
same,PBM binding z-score,[5],0.37
same,PBM binding z-score,[6],0.527
same,PBM binding z-score,[7],0.606
same,PBM binding z-score,[8],0.528
same,PBM binding z-score,[9],-0.0871
same,PBM binding z-score,[10],0.128
CCTTACGGGTCACTGAGAGGTTATAGCATTTGGA,PBM binding z-score,[1],5.67
same,PBM binding z-score,[2],4.71
same,PBM binding z-score,[3],0.946
same,PBM binding z-score,[4],3.9
same,PBM binding z-score,[5],-0.26
same,PBM binding z-score,[6],5.58
same,PBM binding z-score,[7],4.88
same,PBM binding z-score,[8],4.87
same,PBM binding z-score,[9],1.69
same,PBM binding z-score,[10],3.68
AGAATGAGGTTACCGAAGATCAGGGAAACGCTTG,PBM binding z-score,[1],2.18
same,PBM binding z-score,[2],4.55
same,PBM binding z-score,[3],-0.477
same,PBM binding z-score,[4],2.19
same,PBM binding z-score,[5],-0.522
same,PBM binding z-score,[6],3.81
same,PBM binding z-score,[7],2.86
same,PBM binding z-score,[8],3.26
same,PBM binding z-score,[9],1.19
same,PBM binding z-score,[10],2.55
ATCTCTAGGTAAAAGTGCAGTGAATCCCGAGGAT,PBM binding z-score,[1],0.179
same,PBM binding z-score,[2],-0.141
same,PBM binding z-score,[3],-0.393
same,PBM binding z-score,[4],0.0767
same,PBM binding z-score,[5],0.339
same,PBM binding z-score,[6],2.81
same,PBM binding z-score,[7],4.31
same,PBM binding z-score,[8],5.78
same,PBM binding z-score,[9],3.66
same,PBM binding z-score,[10],6.27
CTTCCAAGGTGAACAAGGTCGTTGATTACTATTC,PBM binding z-score,[1],1.17
same,PBM binding z-score,[2],1.18
same,PBM binding z-score,[3],0.234
same,PBM binding z-score,[4],1.67
same,PBM binding z-score,[5],-0.522
same,PBM binding z-score,[6],2.49
same,PBM binding z-score,[7],0.855
same,PBM binding z-score,[8],1.31
same,PBM binding z-score,[9],0.0258
same,PBM binding z-score,[10],0.487
ATCGAAAGGTCGACGATGTGAGTATACACCGTTT,PBM binding z-score,[1],3.67
same,PBM binding z-score,[2],3.02
same,PBM binding z-score,[3],-0.0144
same,PBM binding z-score,[4],2.55
same,PBM binding z-score,[5],0.246
same,PBM binding z-score,[6],4.4
same,PBM binding z-score,[7],2.46
same,PBM binding z-score,[8],2.71
same,PBM binding z-score,[9],0.896
same,PBM binding z-score,[10],1.84
CCTTACGGGTCAAGGCTATAGCACGGGTGGTACG,PBM binding z-score,[1],5.49
same,PBM binding z-score,[2],3.26
same,PBM binding z-score,[3],-0.261
same,PBM binding z-score,[4],2.59
same,PBM binding z-score,[5],-0.119
same,PBM binding z-score,[6],4.88
same,PBM binding z-score,[7],3.91
same,PBM binding z-score,[8],4.41
same,PBM binding z-score,[9],1.45
same,PBM binding z-score,[10],2.99
CCTGCTGGGCCACGAAAGGTCATTGATTCAGTGA,PBM binding z-score,[1],3.41
same,PBM binding z-score,[2],5.49
same,PBM binding z-score,[3],4.48
same,PBM binding z-score,[4],4.19
same,PBM binding z-score,[5],0.0525
same,PBM binding z-score,[6],4.2
same,PBM binding z-score,[7],1.59
same,PBM binding z-score,[8],3.23
same,PBM binding z-score,[9],0.385
same,PBM binding z-score,[10],2.27
CATAGTTGGTCAGGAGGTCACACACCGGATATGA,PBM binding z-score,[1],3.73
same,PBM binding z-score,[2],3.38
same,PBM binding z-score,[3],1.98
same,PBM binding z-score,[4],3.28
same,PBM binding z-score,[5],0.669
same,PBM binding z-score,[6],4.18
same,PBM binding z-score,[7],3.64
same,PBM binding z-score,[8],3.65
same,PBM binding z-score,[9],1.73
same,PBM binding z-score,[10],3.1
ACTAGCAGGCCAAGTTTGGGACACTCAAACAAAG,PBM binding z-score,[1],-0.139
same,PBM binding z-score,[2],-0.665
same,PBM binding z-score,[3],-0.588
same,PBM binding z-score,[4],-0.515
same,PBM binding z-score,[5],-0.807
same,PBM binding z-score,[6],-0.478
same,PBM binding z-score,[7],0.0502
same,PBM binding z-score,[8],-0.814
same,PBM binding z-score,[9],-0.775
same,PBM binding z-score,[10],-0.548
TCATATAGGTAAACAGGTGATAGTCCGTAAGTTA,PBM binding z-score,[1],0.91
same,PBM binding z-score,[2],0.907
same,PBM binding z-score,[3],0.318
same,PBM binding z-score,[4],0.806
same,PBM binding z-score,[5],-0.237
same,PBM binding z-score,[6],1.73
same,PBM binding z-score,[7],2.35
same,PBM binding z-score,[8],3.2
same,PBM binding z-score,[9],4.04
same,PBM binding z-score,[10],3.64
ATCGAAAGGTCGTGAGGTGAGTATTCAGAAAGGC,PBM binding z-score,[1],5.34
same,PBM binding z-score,[2],4.08
same,PBM binding z-score,[3],-0.0279
same,PBM binding z-score,[4],3.34
same,PBM binding z-score,[5],0.35
same,PBM binding z-score,[6],5.12
same,PBM binding z-score,[7],4.06
same,PBM binding z-score,[8],4.24
same,PBM binding z-score,[9],1.5
same,PBM binding z-score,[10],2.96
ACAGACAGGTGATGAAGGTAACTTAGGCTATCAT,PBM binding z-score,[1],-0.131
same,PBM binding z-score,[2],-0.0415
same,PBM binding z-score,[3],-0.322
same,PBM binding z-score,[4],0.0367
same,PBM binding z-score,[5],-0.119
same,PBM binding z-score,[6],0.169
same,PBM binding z-score,[7],0.55
same,PBM binding z-score,[8],-0.195
same,PBM binding z-score,[9],-0.0102
same,PBM binding z-score,[10],-0.0594

# Source: the supplement of paper PMC6555819
